Source: PubChem BioAssay AID1851 (National Center for Advancing Translational Sciences (NCATS), 2009)
“And” between values parts separate entries of the source, which are not always exact repeats. Equal values may be shown once. The whole screen tested about 16,000 compounds, of which about 5,700 (36%) were called active. Roughly 24% stayed inconclusive and do not appear here. Calls come from the whole dose curve; as a rule, active = well fitted curve in the direction sought with a large enough effect; inconclusive = small, poorly fitted or top-dose-only effect, or effect the other way; inactive = no such curve, though single readings can be large or run the other way. The list shows a part of the results.

Target: Cytochrome P450 1A2 (Homo sapiens) (UniProt P05177)
Sequence (P05177 whole entry, looked up): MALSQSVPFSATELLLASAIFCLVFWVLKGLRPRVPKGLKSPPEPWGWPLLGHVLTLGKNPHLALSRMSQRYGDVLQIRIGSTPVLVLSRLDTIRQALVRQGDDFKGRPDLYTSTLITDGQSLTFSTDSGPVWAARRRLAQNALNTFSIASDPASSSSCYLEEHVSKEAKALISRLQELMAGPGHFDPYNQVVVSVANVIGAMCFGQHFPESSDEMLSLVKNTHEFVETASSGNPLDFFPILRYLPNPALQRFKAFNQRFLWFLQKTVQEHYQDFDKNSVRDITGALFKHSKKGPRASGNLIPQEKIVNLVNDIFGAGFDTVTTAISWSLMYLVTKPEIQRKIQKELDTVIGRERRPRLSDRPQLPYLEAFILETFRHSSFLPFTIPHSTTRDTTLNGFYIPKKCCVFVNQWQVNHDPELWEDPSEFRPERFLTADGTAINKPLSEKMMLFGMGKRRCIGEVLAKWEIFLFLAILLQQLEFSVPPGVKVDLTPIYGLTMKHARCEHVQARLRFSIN
Experiment: Cytochrome panel assay with activity outcomes
Conditions: recombinant CYP, pro-luciferin dealkylation, luminescence, p450-cyp1a2; series mostly up to 57.1 µM; activity, negative = inhibition: at the top concentration
% is set by controls: 0 for no effect and ±100 for the full control effect.

activity, negative = inhibition, inactive:
CO[C@H]1C[C@@H]2C[C@H](O)C[C@@H](CC(=O)O[C@@H](/C=C\CC(C)C)C[C@@H]3CC[C@H](C)[C@@H](C1)O3)O2 -2.91% [at 11.4 µM]
CO[C@@H]1COC(=O)CC=C[C@@H](C)[C@@H]2C=C[C@H](O)[C@@H](COC(=O)C/C=C\[C@H]1C)O2 -1.42% [at 11.4 µM]
COc1cc(/C=C(/NC(=O)c2ccccc2Cl)C(=O)O)cc(OC)c1OC -2.92%
C/C=C\C1=C(CO)[C@H](O)[C@H]2OC2[C@@H]1O (stereo not given in full) -5.28% [at 11.4 µM]
C[C@H](CO)NC(=O)[C@H]1C[C@@H]1[C@H](NP(=O)(c1ccccc1)c1ccccc1)c1ccccc1 -7.78%
CC1=NN(c2ccccc2)C(=O)/C1=C\c1c(C)[nH]n(-c2ccccc2)c1=O 2.78%
Cc1ccc(C)c(NC(=O)Cn2nnc(C(=O)Nc3c(C)cccc3C)c2N)c1 -4.32%
C=CCn1c(C)c(C(C)=O)c(N2CCN(c3ccccc3)CC2)nc1=S -17.6%
Cc1ccc(C(=O)N2CCN(c3cc(=O)[nH]nc3-c3ccccc3)CC2)cc1 -1.63%
CCOC(=O)c1cc(-c2ccccc2)sc1NC(=O)C(C)(C)C -12.1%
O=C(NCC1COc2ccccc2O1)C1C2C=CC3(CN(Cc4cccs4)C(=O)C13)O2 (stereo not given) -8.02%
CCN1CCN(CCCNC(=O)C(NC(=O)C2CCC(C)CC2)C(C)C)CC1 (stereo not given) -16.2%
C/C(=C\C1CCCCC1)C(NC(=O)c1ccc(C(F)(F)F)cc1)c1ccc(-c2ccccc2)cc1 (stereo not given) 4.8%
Cc1nnc(SCC(=O)N2CC(=O)Nc3ccccc32)n1Cc1ccccc1 2.82%
Cc1cccc(Oc2coc3cc(OC(=O)c4cc5ccccc5oc4=O)ccc3c2=O)c1 -15.8%
C[C@@H]1CC[C@H]2C(=O)N3[C@@H](CC[C@@H](C)[C@@H]3c3ccc(Br)cc3)C(=O)N2[C@@H]1c1ccc(Br)cc1 -18.2% [at 11.4 µM]
CCOC(=O)N1CCN(C(=O)c2ccc3nc(SCc4ccc(F)cc4)n(C)c3c2)CC1 -27.9%
CCC/C=C(\CCC)C(NC(=O)c1ccc(C(=O)OC)cc1)c1ccc(C(=O)OC)cc1 (stereo not given) -19.2%
CCC/C=C(\CCC)C(NS(=O)(=O)CC12CCC(CC1=O)C2(C)C)c1ccc(C(=O)OC)cc1 (stereo not given) -13.8%
CCC/C=C(\CCC)C(NC(=O)C(C)(C)C)c1ccc(C(=O)OC)cc1 (stereo not given) -14%
CCC/C=C(\CCC)C(NC(=O)Oc1ccc(F)cc1)c1ccc(C(=O)OC)cc1 (stereo not given) -12.3%
CCC/C=C(\CCC)C(NS(=O)(=O)c1ccc(C(F)(F)F)cc1)c1ccc(C(=O)OC)cc1 (stereo not given) -13.6%
CCC/C=C(\CCC)C(NC(=O)c1ccc(C(F)(F)F)cc1)c1ccc(C(F)(F)F)cc1 (stereo not given) -16.4%
O[C@@H]1[C@@H](OCc2ccccc2)OC[C@H](O)[C@@H]1O -15.1% [at 11.4 µM]
C[C@@]1(C(=O)O)CCC[C@@H]1C(=O)O -9.8% [at 2.29 µM]
CCN1CNC(=S)N(c2cc(C)ccc2C)C1 6.32%
Cc1cc(Cl)ccc1OCC(=O)Nc1nc(N)nc(N)n1 2.06% [at 2.29 µM]
CO[C@H]1COC(=O)[C@H](C)COC(=O)[C@@H](Cc2ccccc2)NC(=O)C/C=C\[C@H]1C -3.2% [at 11.4 µM]
COc1ccc(-c2nc3cnc(N4CCNCC4)nc3n(Cc3ccc(F)cc3)c2=O)cc1 -6.24%
Cc1nc2cnc(N3CCN(C)CC3)nc2n(Cc2ccc(F)cc2)c1=O -13.1%
COc1ccc(Nc2nnc(-c3ccc(N4CCOCC4)c([N+](=O)[O-])c3)c3ccccc23)cc1 -12.2%
CCN1CCCC1CNC(=O)C(=O)Nc1ccccc1OC (stereo not given) -28.2%
CC(C)(C)N1C(=O)[C@H]2[C@@H]3[C@H](O)C=CC(=O)[C@H]3CC[C@H]2C1=O -5.4% [at 11.4 µM]
CCOC(=O)N1CCC(NC(=O)C2CCN(S(=O)(=O)N3CCCC3)CC2)CC1 10.4%
Cc1cc2c(nc1C)CCCN2C[C@H](O)CN1CCCc2nc(-c3ccc(Br)cc3)ccc21 3.9% [at 11.4 µM] and 2.86% [at 11.4 µM]
Cc1nn(Cc2c(F)c(F)c(F)c(F)c2F)c(C)c1NC(=O)c1c(-c2ccccc2)nn(-c2ccccc2)c1C 2.23%
C[C@@](N)(C(=O)O)c1ccc(S(=O)(=O)O)cc1 -0.679%
Cc1ccc(C)c(S(=O)(=O)NC(CC(C)C)C(=O)O)c1 (stereo not given) -1.89%
COc1ccc(N2CCN(C(=S)Nc3cc(C)ccc3C)CC2)cc1 -5.94%
COCCCN=CC1=C(O)CC(C)(C)CC1=O -13.1%
C[C@@H]1/C=C\CC(=O)OC[C@H]2O[C@@H](C=C[C@@H]2O)[C@H](C)/C=C\CC(=O)OC1 -3.64% [at 11.4 µM]
CC1(C)OC(C(N)=O)C(C(N)=O)O1 (stereo not given) -21.8%
CCc1cccc(NC(=O)CN(C)S(=O)(=O)c2cnc[nH]2)c1 -28.2%
O=C(c1ccc(Cl)cc1)N1CCN(C(=O)c2ccco2)CC1 4.7%
CN(/C=C/C(=O)C(F)(F)F)Cc1ccccc1 -22.8%
O=c1ncn(-c2ccccc2F)c2ncccc12 -9.76%
Cc1ccnc(NS(=O)(=O)c2ccc(NC(=O)C3CCCNC3=O)cc2)n1 (stereo not given) 12.8%

AC50, active:
COCCn1c(=O)c(-c2ccccc2)nc2cnc(Oc3cccc(Cl)c3)nc21 1 µM
COc1ccc(OC)c2[nH]c(=O)c(CCNS(=O)(=O)c3ccc(Cl)cc3)cc12 12.6 µM
COc1ccc2[nH]cc(CCNc3nc(-c4ccc(C(=O)N(C)C)cc4)nc4ccccc34)c2c1 15.8 µM
CCOc1ccc(C(=O)Nc2ccc(Cl)cn2)cc1Cl 1.26 µM
O=C(c1ccco1)N1CCC[C@@]2(CCN(c3ccncc3)C2)C1 12.6 µM
CC(=O)NCCNc1nc(-c2ccccc2C(F)(F)F)nc2ccccc12 15.8 µM
COc1cccc(-c2cncnc2NCCc2c[nH]c3ccc(OC)cc23)c1 2 µM
Cc1cnc(CNc2ccnc(-c3ccccc3C)n2)cn1 12.6 µM
CCOC(=O)c1cnc(SCCc2ccccc2)nc1N 25.1 µM
Cc1noc(C)c1-c1ccc2ncnc(NCc3cccnc3)c2c1 0.316 µM
Fc1ccc2c(c1)C1C=CCC1C(c1cc3c(cc1Br)OCO3)N2 (stereo not given) 0.891 µM
Clc1ccc(CSCCc2ccncc2)cc1Cl 0.316 µM
CCNc1ncc2nc(-c3cccs3)c(=O)n(CCc3ccccc3)c2n1 10 µM
N#C/C(=C\c1cccs1)C(=O)NCC1CCCO1 (stereo not given) 12.6 µM
NCCCCCCNS(=O)(=O)c1cccc2c(Cl)cccc12 7.94 µM
O=C(NNC(=O)c1cc(-c2ccc(Cl)c(Cl)c2)nc2ccccc12)Nc1ccccc1 3.55 µM
COc1ccccc1-c1cncnc1NCc1cccc(C)c1 5.01 µM
CN(C)c1ncc2ncc(=O)n(Cc3cccs3)c2n1 1.58 µM
CC(C)CC1CC(=O)OC1(C)C(=O)CSc1nc2ccccc2s1 (stereo not given) 7.08 µM
CN(C)Cc1ccccc1-c1ccc2ncnc(NCc3ccccc3)c2c1 15.8 µM
c1ccc(-c2noc(-c3ccc4ccccc4c3)n2)cc1 3.16 µM
CC(=O)OCc1nc2ccccc2s1 2.82 µM
CCn1c(=O)c2[nH]c(-c3ccccc3)nc2n(CC)c1=O 1 µM
CC(=O)N(/N=C1\Sc2ccccc2C1=O)c1ccccc1C 14.1 µM
C=CCOC(=O)C1=C(C)NC(SCC(=O)OCC)=C(C#N)C1c1ccc(C)cc1 (stereo not given) 12.6 µM
C#CCCCCCCCCCCCCCCCC(=O)O 6.31 µM
Cc1noc(C)c1-c1ccc2ncnc(N3CCN(C)CC3)c2c1 12.6 µM
C#CCOC(=O)NC(/C=C/CCCC)c1ccccc1 (stereo not given) 15.8 µM
S=C(S)NCCCn1ccnc1 3.16 µM
CCCOc1ccc(-c2nc(N)n[nH]2)cc1 15.8 µM
CCNc1ncc2nc(CCc3ccccc3)c(=O)n(C)c2n1 2.51 µM
Cc1[nH]nc(-c2ccc(OCc3cnn(-c4ccccc4)c3)cc2O)c1Oc1ccccc1F 22.4 µM
CN1CC(c2ccccn2)C2(SC(=S)N(Cc3ccccc3)C2=O)C12C(=O)Nc1ccccc12 (stereo not given) 17.8 µM
CC(/C=C/c1ccccc1)=N/NC(=O)CNC(=O)c1ccc2c(c1)OCO2 2.24 µM
CC1CCCCN1c1nc(-c2ccncc2)nc2ccccc12 (stereo not given) 0.355 µM
N#CC(c1ccc(Cl)cc1)c1nc2ccccc2nc1C(F)(F)F (stereo not given) 1.58 µM
CCOC(=O)c1ccc(S(=O)(=O)Nc2ccc3cn[nH]c3c2)cc1 5.01 µM
CCOc1cc(C)c(S(=O)(=O)Nc2ccc3cn[nH]c3c2)cc1C 0.178 µM
COCC(=O)Nc1ccc(-c2cn3cccnc3n2)cc1 7.08 µM
CCOCC(=O)Nc1cc(-c2cn3cccnc3n2)ccc1C 0.0501 µM
CCCC(=O)Nc1cc(-c2cn3cccnc3n2)ccc1OC 0.1 µM
O=C(Nc1cccc(-c2cn3cccnc3n2)c1)c1ccco1 0.0316 µM

AC50, inactive:
CN(C)CCOC(=O)C1(c2ccccc2)CCOCC1
